# Targets with a hit are over-represented here; the source holds about 8,800 in all. About 0.5% of all pairs of compound and target were hits. A number with no mark means an inactive call.
# Assays:
# Test in all cases: log2 fold change, soluble protein after heating vs DMSO (PISA); higher = thermal stabilisation; K562 lysate, 10 uM; active = over 0.2 and 3.5 SD of the protein, either way, in both replicates (recomputed)
# [1] = compound: CN1CC[C@H](c2c(O)cc(O)c3c(=O)cc(-c4ccccc4Cl)oc23)[C@H](O)C1 [alvocidib]
# In short: (§1)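 To prepare the extract, K562 pellets were dounce-homogenised in PBS pH 7.4 with 1 mM MgCl2, giving crude material at 1 mg/mL protein. This was treated with 10 μM compound for 30 min, then heated in aliquots for 3 min over 48°C-58°C before pooling and addition of NP-40 to 0.5% at 4°C. Centrifugation at 21,000xg for 90 min left soluble protein in the supernatant, which TMTpro 16plex LC-MS/MS quantified with equalised channel sums. Results are log-two fold changes in thermal stability compared with solvent controls, from duplicates.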
# [2] = compound: CN1CCc2c(c3ccccc3n2Cc2ccc(C(=O)NO)cc2)C1 [Tubastatin A]
# In short: as §1
# [3] = compound: CNC(=O)C1=CC=CC=C1NC2=NC(=NC=C2Cl)NC3=C(C=C(C=C3)N4CCOCC4)OC
# In short: as §1
# [4] = compound: CNC(=O)c1ccc(Nc2ncc(C(F)(F)F)c(NCc3nccnc3N(C)S(C)(=O)=O)n2)cc1 [defactinib]
# In short: as §1
# [5] = compound: CNc1nc(-c2ccc3c(N)n[nH]c3c2)cc(N2C[C@@H](C(=O)NC3CCCCC3)CC[C@H]2C)n1
# In short: as §1
# [6] = compound: COC(=O)N[C@@H](C)CNc1nccc(-c2cn(C(C)C)nc2-c2cc(Cl)cc(NS(C)(=O)=O)c2F)n1 [encorafenib]
# In short: as §1
# [7] = compound: COC(=O)[C@H](CCSC)NC(=O)C1=C(C=C(C=C1)NC[C@H](CS)N)C2=CC=CC=C2
# In short: as §1
# [8] = compound: COc1cc(Nc2ncc3c(n2)-c2ccc(Cl)cc2C(c2c(F)cccc2OC)=NC3)ccc1C(=O)O [alisertib]
# In short: as §1
# [9] = compound: COc1cc2nc(-c3cc(F)ccc3O)nc(N[C@@H]3CNC[C@H]3C(C)(C)O)c2cc1OC
# In short: as §1
# [10] = compound: COc1cc2ncnc(Nc3ccc(F)c(Cl)c3)c2cc1OCCCN1CCOCC1 [gefitinib]
# In short: as §1
# [11] = compound: CS(=O)(=O)CCNCc1ccc(-c2ccc3ncnc(Nc4ccc(OCc5cccc(F)c5)c(Cl)c4)c3c2)o1 [lapatinib]
# In short: as §1
# [12] = compound: CS(=O)(=O)N1CCN(Cc2cc3nc(-c4cccc5[nH]ncc45)nc(N4CCOCC4)c3s2)CC1 [pictilisib]
# In short: as §1
# [13] = compound: C[C@@H](Oc1cc(-c2cnn(C3CCNCC3)c2)cnc1N)c1c(Cl)ccc(F)c1Cl [crizotinib]
# In short: as §1
# [14] = compound: C[C@H](C1=CC=C(C=C1)C(=O)NC2=C3C=CNC3=NC=C2)N
# In short: as §1
# [15] = compound: C[C@H](Nc1ncnc2nc[nH]c12)c1cc2cccc(Cl)c2c(=O)n1-c1ccccc1 [duvelisib]
# In short: as §1
# [16] = compound: Cc1cc(Nc2cc(CN3CCOCC3)c3nc(C)c(Cc4ccc(Cl)cc4F)n3n2)n[nH]1 [gandotinib]
# In short: as §1
# [17] = compound: Cc1ccc(-n2nc(C(C)(C)C)cc2NC(=O)Nc2ccc(OCCN3CCOCC3)c3ccccc23)cc1 [doramapimod]
# In short: as §1
# [18] = compound: Cc1ccc(NC(=O)c2ccc(CN3CC[C@H](N(C)C)C3)c(C(F)(F)F)c2)cc1Nc1nccc(-c2cncnc2)n1 [bafetinib]
# In short: as §1
# [19] = compound: Cc1cccc(CC(=O)N2CCc3c2ccc(-c2cn(C)c4ncnc(N)c24)c3F)n1
# In short: as §1
# [20] = compound: Cc1cc(Nc2cc(N3CCN(C)CC3)nc(Sc3ccc(NC(=O)C4CC4)cc3)n2)n[nH]1 [tozasertib]
# In short: as §1
# Sequence of UniProt O95819 (O95819 whole entry, looked up): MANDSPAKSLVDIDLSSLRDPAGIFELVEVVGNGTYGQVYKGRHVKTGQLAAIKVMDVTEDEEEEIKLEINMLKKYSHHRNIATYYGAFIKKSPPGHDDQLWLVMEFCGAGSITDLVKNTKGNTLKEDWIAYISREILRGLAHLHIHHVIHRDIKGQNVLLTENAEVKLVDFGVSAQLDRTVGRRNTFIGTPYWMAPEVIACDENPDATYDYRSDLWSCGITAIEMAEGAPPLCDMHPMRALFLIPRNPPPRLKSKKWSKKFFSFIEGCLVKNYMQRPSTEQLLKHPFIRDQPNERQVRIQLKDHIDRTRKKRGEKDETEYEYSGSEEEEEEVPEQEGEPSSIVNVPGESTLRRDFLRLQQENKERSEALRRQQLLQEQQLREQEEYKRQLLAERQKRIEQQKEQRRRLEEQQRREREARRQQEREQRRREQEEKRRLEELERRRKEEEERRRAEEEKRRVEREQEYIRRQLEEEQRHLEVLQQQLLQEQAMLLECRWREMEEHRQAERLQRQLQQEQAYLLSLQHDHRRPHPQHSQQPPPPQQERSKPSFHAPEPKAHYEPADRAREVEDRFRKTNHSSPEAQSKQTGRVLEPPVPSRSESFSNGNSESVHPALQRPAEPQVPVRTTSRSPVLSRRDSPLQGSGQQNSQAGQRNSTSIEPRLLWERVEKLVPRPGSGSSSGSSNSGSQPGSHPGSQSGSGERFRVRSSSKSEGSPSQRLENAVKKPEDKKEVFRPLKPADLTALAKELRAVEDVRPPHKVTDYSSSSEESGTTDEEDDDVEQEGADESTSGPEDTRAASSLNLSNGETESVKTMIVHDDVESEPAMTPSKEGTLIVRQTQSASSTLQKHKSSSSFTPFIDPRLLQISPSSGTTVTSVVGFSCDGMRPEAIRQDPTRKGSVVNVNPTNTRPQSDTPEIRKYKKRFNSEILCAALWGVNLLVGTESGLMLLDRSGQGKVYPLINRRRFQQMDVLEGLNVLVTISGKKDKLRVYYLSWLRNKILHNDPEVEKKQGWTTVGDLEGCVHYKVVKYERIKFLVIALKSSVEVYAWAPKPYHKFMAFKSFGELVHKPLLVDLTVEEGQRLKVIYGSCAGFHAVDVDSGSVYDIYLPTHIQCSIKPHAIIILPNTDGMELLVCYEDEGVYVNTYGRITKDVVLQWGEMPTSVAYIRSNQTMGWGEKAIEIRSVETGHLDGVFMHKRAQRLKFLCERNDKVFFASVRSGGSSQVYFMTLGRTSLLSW
# Sequence of UniProt Q6ZRQ5 (Q6ZRQ5 whole entry, looked up): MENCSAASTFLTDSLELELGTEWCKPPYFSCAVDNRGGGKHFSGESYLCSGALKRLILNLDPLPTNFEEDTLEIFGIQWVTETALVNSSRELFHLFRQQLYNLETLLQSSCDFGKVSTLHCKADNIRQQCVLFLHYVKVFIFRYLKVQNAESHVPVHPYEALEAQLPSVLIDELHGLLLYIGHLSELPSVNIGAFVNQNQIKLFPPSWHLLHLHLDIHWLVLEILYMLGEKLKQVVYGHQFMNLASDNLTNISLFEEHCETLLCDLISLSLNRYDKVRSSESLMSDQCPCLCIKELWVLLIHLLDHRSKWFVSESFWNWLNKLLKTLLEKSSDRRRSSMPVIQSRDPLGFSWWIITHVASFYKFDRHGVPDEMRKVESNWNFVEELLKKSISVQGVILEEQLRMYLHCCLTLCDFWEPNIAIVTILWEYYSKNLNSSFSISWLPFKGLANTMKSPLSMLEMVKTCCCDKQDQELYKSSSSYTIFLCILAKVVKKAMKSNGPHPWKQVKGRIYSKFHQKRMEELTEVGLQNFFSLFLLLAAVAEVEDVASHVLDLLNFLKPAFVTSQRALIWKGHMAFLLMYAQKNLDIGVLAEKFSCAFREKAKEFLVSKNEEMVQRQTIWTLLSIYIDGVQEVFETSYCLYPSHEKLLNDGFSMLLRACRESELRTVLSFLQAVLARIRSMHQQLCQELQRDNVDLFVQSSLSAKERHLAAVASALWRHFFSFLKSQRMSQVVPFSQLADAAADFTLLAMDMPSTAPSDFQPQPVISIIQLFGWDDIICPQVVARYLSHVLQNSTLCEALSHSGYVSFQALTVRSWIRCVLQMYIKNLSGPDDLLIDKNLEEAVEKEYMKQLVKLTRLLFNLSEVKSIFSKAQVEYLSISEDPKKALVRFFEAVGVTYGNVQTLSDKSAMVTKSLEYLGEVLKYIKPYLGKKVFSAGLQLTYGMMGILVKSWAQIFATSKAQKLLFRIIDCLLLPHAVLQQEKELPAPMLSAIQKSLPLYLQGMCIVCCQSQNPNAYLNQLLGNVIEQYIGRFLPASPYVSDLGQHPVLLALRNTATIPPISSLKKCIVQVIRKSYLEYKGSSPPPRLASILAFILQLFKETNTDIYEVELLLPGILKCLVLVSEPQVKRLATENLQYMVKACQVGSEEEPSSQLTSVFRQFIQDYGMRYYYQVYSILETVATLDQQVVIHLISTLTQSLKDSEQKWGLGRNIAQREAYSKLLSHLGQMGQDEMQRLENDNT
# Sequence of UniProt O60337 (O60337 whole entry, looked up): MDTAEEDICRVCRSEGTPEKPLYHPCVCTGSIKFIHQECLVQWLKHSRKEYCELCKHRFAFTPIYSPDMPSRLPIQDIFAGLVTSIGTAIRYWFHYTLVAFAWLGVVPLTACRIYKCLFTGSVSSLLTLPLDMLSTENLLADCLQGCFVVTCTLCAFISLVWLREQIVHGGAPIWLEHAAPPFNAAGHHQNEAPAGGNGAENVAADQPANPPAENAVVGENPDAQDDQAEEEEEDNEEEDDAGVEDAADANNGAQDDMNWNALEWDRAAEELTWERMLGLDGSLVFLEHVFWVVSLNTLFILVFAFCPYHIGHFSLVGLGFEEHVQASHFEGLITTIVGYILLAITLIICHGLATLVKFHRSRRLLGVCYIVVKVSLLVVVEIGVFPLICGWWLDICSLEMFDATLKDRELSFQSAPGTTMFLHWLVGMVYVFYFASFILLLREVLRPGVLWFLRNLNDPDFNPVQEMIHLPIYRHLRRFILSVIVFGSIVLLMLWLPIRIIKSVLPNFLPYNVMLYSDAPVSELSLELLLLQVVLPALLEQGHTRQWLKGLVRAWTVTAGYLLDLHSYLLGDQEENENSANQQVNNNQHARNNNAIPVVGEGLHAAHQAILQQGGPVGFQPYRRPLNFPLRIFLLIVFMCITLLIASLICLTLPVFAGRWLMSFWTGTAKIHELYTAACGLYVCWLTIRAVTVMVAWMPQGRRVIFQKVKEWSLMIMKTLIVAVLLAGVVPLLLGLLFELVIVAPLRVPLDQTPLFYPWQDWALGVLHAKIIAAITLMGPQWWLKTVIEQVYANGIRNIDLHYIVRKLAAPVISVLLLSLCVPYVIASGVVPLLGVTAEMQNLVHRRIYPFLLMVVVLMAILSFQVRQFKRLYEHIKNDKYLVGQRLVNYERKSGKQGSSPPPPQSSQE
# Sequence of UniProt P53778 (P53778 whole entry, looked up): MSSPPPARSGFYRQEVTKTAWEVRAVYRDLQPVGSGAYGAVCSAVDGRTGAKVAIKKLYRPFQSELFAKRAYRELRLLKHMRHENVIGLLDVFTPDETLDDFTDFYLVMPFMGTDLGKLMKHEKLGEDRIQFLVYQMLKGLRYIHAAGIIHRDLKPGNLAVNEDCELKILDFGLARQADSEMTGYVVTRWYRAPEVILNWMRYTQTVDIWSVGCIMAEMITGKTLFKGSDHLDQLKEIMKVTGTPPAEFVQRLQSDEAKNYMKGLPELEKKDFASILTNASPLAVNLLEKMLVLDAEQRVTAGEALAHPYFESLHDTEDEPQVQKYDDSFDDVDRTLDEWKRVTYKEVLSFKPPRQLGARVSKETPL
# Sequence of UniProt Q9BTE3 (Q9BTE3 whole entry, looked up): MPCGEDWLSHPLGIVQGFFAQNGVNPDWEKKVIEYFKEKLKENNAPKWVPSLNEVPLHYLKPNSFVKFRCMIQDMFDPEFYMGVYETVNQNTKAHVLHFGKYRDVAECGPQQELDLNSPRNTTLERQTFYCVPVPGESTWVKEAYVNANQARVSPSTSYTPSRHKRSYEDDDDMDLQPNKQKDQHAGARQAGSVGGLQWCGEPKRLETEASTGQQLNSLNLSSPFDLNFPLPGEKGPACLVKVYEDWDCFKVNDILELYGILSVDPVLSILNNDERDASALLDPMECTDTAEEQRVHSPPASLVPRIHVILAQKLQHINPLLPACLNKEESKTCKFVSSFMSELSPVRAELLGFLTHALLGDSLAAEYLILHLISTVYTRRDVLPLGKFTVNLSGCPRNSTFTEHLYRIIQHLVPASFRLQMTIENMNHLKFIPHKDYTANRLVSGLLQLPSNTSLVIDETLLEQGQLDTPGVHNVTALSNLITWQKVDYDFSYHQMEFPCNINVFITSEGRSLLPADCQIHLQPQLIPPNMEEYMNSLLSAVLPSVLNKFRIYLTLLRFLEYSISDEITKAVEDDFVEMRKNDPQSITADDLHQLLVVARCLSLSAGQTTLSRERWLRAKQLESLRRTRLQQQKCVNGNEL
# Sequence of UniProt Q9H204 (Q9H204 whole entry, looked up): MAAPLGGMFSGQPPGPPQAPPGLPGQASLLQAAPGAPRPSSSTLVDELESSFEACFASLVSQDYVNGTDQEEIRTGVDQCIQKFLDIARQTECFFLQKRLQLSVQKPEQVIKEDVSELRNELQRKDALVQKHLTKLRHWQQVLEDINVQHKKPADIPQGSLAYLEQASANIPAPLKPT
# Sequence of UniProt Q13163 (Q13163 whole entry, looked up): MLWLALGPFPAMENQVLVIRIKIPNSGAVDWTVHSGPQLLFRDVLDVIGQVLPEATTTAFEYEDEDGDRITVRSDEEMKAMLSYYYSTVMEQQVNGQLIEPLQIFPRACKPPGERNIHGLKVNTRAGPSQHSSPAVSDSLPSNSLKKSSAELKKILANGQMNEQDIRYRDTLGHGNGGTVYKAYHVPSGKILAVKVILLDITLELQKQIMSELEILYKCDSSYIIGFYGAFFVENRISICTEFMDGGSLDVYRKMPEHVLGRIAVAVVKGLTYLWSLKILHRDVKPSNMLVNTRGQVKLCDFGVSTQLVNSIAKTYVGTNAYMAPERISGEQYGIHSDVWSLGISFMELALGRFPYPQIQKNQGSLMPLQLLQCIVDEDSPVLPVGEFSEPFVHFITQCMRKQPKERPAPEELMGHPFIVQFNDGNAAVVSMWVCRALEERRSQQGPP
Target,log2 fold change [1],log2 fold change [2],log2 fold change [3],log2 fold change [4],log2 fold change [5],log2 fold change [6],log2 fold change [7],log2 fold change [8],log2 fold change [9],log2 fold change [10],log2 fold change [11],log2 fold change [12],log2 fold change [13],log2 fold change [14],log2 fold change [15],log2 fold change [16],log2 fold change [17],log2 fold change [18],log2 fold change [19],log2 fold change [20]
MAP2K5 (UniProt Q13163),0.067,-0.033,0.086,-0.026,0.329,0.149,-0.15,-0.016,0.054,0.155,0.038,-0.021,-0.109,0.013,0.152,-0.089,-0.017,-0.436,0.105,
MAN2B2 (UniProt Q9Y2E5),0.199,0.029,-0.006,,0.059,-0.004,0.073,0.032,0.049,-0.017,0.01,0.021,0,0.595 (active),-0.018,-0.38,-0.028,-0.12,-0.546 (active),0.003
LPCAT1 (UniProt Q8NF37),-0.117,0.117,0.067,0.045,0.097,0.037,-0.063,0.07,-0.01,-0.009,0.005,-0.034,-0.031,-0.209,-0.107,0.115,-0.048,-0.072,0.078,0.006
MPDZ (UniProt O75970),0.028,0.117,0.236,0.053,0.099,-0.091,-0.032,-0.167,-0.114,0.228,0.046,,0.127,0.099,-0.003,0.016,0.053,,-0.066,0.118
MRPL35 (UniProt Q9NZE8),0.057,-0.226,0.01,0.014,0.033,,,0.01,-0.072,0.009,0.051,0.001,0.01,-0.207,-0.054,0,-0.023,-0.02,0.039,
METTL21A (UniProt Q8WXB1),0.009,0.052,0.087,,0,,,0.004,0.011,-0.028,0.004,0.06,-0.043,-0.083,0.131,0.038,-0.081,-0.04,0.016,
MARCHF6 (UniProt O60337),0.07,,-0.039,0.046,0.084,0.08,-0.05,-0.321,0.008,0.019,-0.039,0.09,-0.118,-0.073,0.103,-0.028,0.003,-0.105,-0.005,0.004
KIF2A isoform 2 (UniProt O00139),0.153,,,,,,,,,,,,,0.192,,-0.059,,,-0.059,
MAP4K4 isoform 3 (UniProt O95819),,-0.016,-0.028,0.03,-0.08,-0.075,-0.014,,0.035,-0.051,-0.061,-0.049,,0.201,0.078,-0.088,0.087,0.03,-0.01,0.014
MAPK12 (UniProt P53778),,0.022,0.025,-0.077,0.054,-0.001,0.035,-0.114,,-0.057,,0.059,,0.868 (active),-0.061,-0.15,,0,-0.163,0.248
MAPK7 (UniProt Q13164),0.069,,0.002,,,-0.03,-0.114,,0.157,,-0.145,,0.246,-0.083,,0.161,0.01,,-0.099,-0.029
MAPKAP1 (UniProt Q9BPZ7),,-0.125,-0.119,,0.081,-0.051,0.036,-0.094,,0.07,,,0.02,,-0.192,,-0.029,,,0.113
MAP4K4 isoform 6 (UniProt O95819),,0.024,-0.067,,-0.016,0.207,-0.034,,-0.058,,-0.002,-0.092,,,-0.038,,,0.016,,0.102
MED28 (UniProt Q9H204),-0.292,0.05,0.14,,0.081,,,0.011,-0.024,-0.217,0.132,,0.021,-0.039,-0.034,0.394 (active),-0.012,,-0.038,
MMS22L (UniProt Q6ZRQ5),0.068,,-0.011,0.06,-0.03,-0.007,0.017,-0.004,0.055,0.035,-0.101,-0.034,0.113,0.065,-0.106,-0.169,-0.018,-0.152,-0.029,0.087
MCMBP isoform 2 (UniProt Q9BTE3),,-0.142,0.102,0.089,0.199,-0.015,0.124,0.067,-0.091,-0.082,0.154,-0.179,0.14,,-0.03,,-0.092,0.235,,0.013
LIMK1 (UniProt P53667),-0.135,0,,-0.053,-0.085,0.489 (active),-0.086,-0.261,-0.203,0.106,0.049,-0.087,0.276,0.029,0.109,-0.03,-0.009,-0.348,0.138,0.096
KLHL12 isoform 2 (UniProt Q53G59),,-0.156,-0.051,-0.025,-0.02,,,0.023,0.086,-0.048,0.023,0.048,0.016,,0.084,,0.003,-0.131,,
MRPL22 (UniProt Q9NWU5),0.018,-0.033,0.036,,,,,-0.003,-0.052,-0.051,-0.023,,-0.047,-0.038,,-0.018,0.016,,0.05,

# Source: the supplement of paper PMC10849652
